In PubChem BioAssay AID1159580 (chemical genetic matrix, 2015):
The whole screen tested about 5,500 compounds, of which about 2,000 (36%) were called active. About 18% were inconclusive and are not listed. Rule as the data show it: active = normalized growth mostly below about 0.91 (no sharp cut-off); inconclusive = no clear call, values can overlap the other calls; inactive = mostly above about 0.92. The list shows a part of the results.

Experiment: chemical genetic growth profiling, strain panel (AID 1159580);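 also: tested at 20 µM; growth read once vehicle control cultures reached saturation at 30 °C; 1 = growth at the plate median or of vehicle wells; lower values mean less growth of the strain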
Conditions: growth OD

Measured: normalized growth

COc1ccc2c(c1OC)C(=O)O[C@H]2[C@H]1c2cc3c(cc2CCN1C)OCO3
inactive: S. cerevisiae deletion strains, locus YJR075W, strain HOC1, active compounds read low 1 | S. cerevisiae deletion strains, locus YKL009W, strain mrt4, active compounds read low 1.03 | S. cerevisiae deletion strains, locus YKL068W, active compounds read low 1 | S. cerevisiae deletion strains, locus YKL085W, strain MDH1 (second series), active compounds read low 1 | S. cerevisiae deletion strains, locus YKL085W, strain MDH1, active compounds read low 1 | S. cerevisiae deletion strains, locus YKL160W, strain elf1, active compounds read low 0.994 | S. cerevisiae deletion strains, locus YKL190W, strain CNB1, active compounds read low 1 | S. cerevisiae deletion strains, locus YKR001C, strain vps1, active compounds read low 1.03 | S. cerevisiae deletion strains, locus YKR026C, strain gcn3, active compounds read low 1.01 | S. cerevisiae deletion strains, locus YKR091W, strain srl3, active compounds read low 0.99 | S. cerevisiae deletion strains, locus YLL001W, strain dnm1, active compounds read low 0.998 | S. cerevisiae deletion strains, locus YLL026W, active compounds read low 1 | S. cerevisiae deletion strains, locus YLL041C, strain sdh2, active compounds read low 1 | S. cerevisiae deletion strains, locus YLR027C, strain aat2, active compounds read low 1 | S. cerevisiae deletion strains, locus YLR039C, strain RIC1, active compounds read low 1.04 | S. cerevisiae deletion strains, locus YLR058C, strain SHM2, active compounds read low 1 | S. cerevisiae deletion strains, locus YLR102C, strain apc9, active compounds read low 1.01 | S. cerevisiae deletion strains, locus YLR113W, strain HOG1, active compounds read low 1.05 | S. cerevisiae deletion strains, locus YLR221C, strain rsa3, active compounds read low 0.998 | S. cerevisiae deletion strains, locus YLR258W, strain gsy2, active compounds read low 1.01 | S. cerevisiae deletion strains, locus YLR262C, strain YPT6 (second series), active compounds read low 1.01 | S. cerevisiae deletion strains, locus YLR262C, strain YPT6, active compounds read low 1.03 | S. cerevisiae deletion strains, locus YLR268W, strain sec22, active compounds read low 1.01 | S. cerevisiae deletion strains, locus YLR320W, strain mms22, active compounds read low 1 | S. cerevisiae deletion strains, locus YLR330W, strain CHS5, active compounds read low 1.01 | S. cerevisiae deletion strains, locus YLR342W, strain FKS1 (second series), active compounds read low 0.981 | S. cerevisiae deletion strains, locus YLR342W, strain FKS1, active compounds read low 0.996 | S. cerevisiae deletion strains, locus YLR357W, strain rsc2, active compounds read low 1.03 | S. cerevisiae deletion strains, locus YLR370C, strain arc18, active compounds read low 0.994 | S. cerevisiae deletion strains, locus YLR371W, strain rom2, active compounds read low 1.02 | S. cerevisiae deletion strains, locus YLR384C, strain iki3, active compounds read low 1 | S. cerevisiae deletion strains, locus YLR418C, strain cdc73, active compounds read low 1.03 | S. cerevisiae deletion strains, locus YML016C, strain PPZ1, active compounds read low 1 | S. cerevisiae deletion strains, locus YML032C, strain rad52, active compounds read low 1.01 | S. cerevisiae deletion strains, locus YML120C, strain ndi1, active compounds read low 0.987 | S. cerevisiae deletion strains, locus YML124C, strain tub3, active compounds read low 1.01 | S. cerevisiae deletion strains, locus YMR058W, strain fet3, active compounds read low 1 | S. cerevisiae deletion strains, locus YMR078C, strain ctf18, active compounds read low 1 | S. cerevisiae deletion strains, locus YMR125W, strain sto1, active compounds read low 0.991 | S. cerevisiae deletion strains, locus YMR129W, active compounds read low 0.998 | S. cerevisiae deletion strains, locus YMR205C, strain PFK2, active compounds read low 1 | S. cerevisiae deletion strains, locus YMR223W, strain ubp8, active compounds read low 1 | S. cerevisiae deletion strains, locus YMR231W, strain pep5, active compounds read low 0.999 | S. cerevisiae deletion strains, locus YMR263W, strain SAP30, active compounds read low 1 | S. cerevisiae deletion strains, locus YMR307W, strain GAS1, active compounds read low 1.05 | S. cerevisiae deletion strains, locus YNL067W, strain RPL9B, active compounds read low 0.979 | S. cerevisiae deletion strains, locus YNL071W, strain lat1, active compounds read low 0.994 | S. cerevisiae deletion strains, locus YNL128W, strain TEP1, active compounds read low 0.984 | S. cerevisiae deletion strains, locus YNL153C, strain GIM3, active compounds read low 1 | S. cerevisiae deletion strains, locus YNL183C, strain NPR1, active compounds read low 0.979 | S. cerevisiae deletion strains, locus YNL209W, strain ssb2, active compounds read low 1 | S. cerevisiae deletion strains, locus YNL233W, strain BNI4, active compounds read low 1.01 | S. cerevisiae deletion strains, locus YNL248C, strain rpa49, active compounds read low 0.988 | S. cerevisiae deletion strains, locus YNL250W, strain rad50, active compounds read low 1 | S. cerevisiae deletion strains, locus YNL271C, strain bni1, active compounds read low 1 | S. cerevisiae deletion strains, locus YNL298W, strain CLA4, active compounds read low 1.01 | S. cerevisiae deletion strains, locus YNL307C, strain MCK1, active compounds read low 1.01 | S. cerevisiae deletion strains, locus YNL322C, strain KRE1 (second series), active compounds read low 1.01 | S. cerevisiae deletion strains, locus YNL322C, strain KRE1, active compounds read low 1 | S. cerevisiae deletion strains, locus YNR049C, strain mso1, active compounds read low 0.995 | S. cerevisiae deletion strains, locus YNR052C, strain pop2, active compounds read low 0.999 | S. cerevisiae deletion strains, locus YOL006C, strain TOP1, active compounds read low 1.03 | S. cerevisiae deletion strains, locus YOL012C, strain htz1 0.872 | S. cerevisiae deletion strains, locus YOL147C, strain pex11, active compounds read low 1.01 | S. cerevisiae deletion strains, locus YOR001W, strain rrp6, active compounds read low 0.995 | S. cerevisiae deletion strains, locus YOR061W, strain CKA2, active compounds read low 1 | S. cerevisiae deletion strains, locus YOR069W, strain VPS5, active compounds read low 0.997 | S. cerevisiae deletion strains, locus YOR070C, strain gyp1, active compounds read low 0.995 | S. cerevisiae deletion strains, locus YOR080W, strain dia2, active compounds read low 1 | S. cerevisiae deletion strains, locus YOR083W, strain WHI5, active compounds read low 0.988 | S. cerevisiae deletion strains, locus YOR106W, strain vam3, active compounds read low 1.02 | S. cerevisiae deletion strains, locus YOR136W, strain idh2, active compounds read low 1 | S. cerevisiae deletion strains, locus YOR144C, strain elg1, active compounds read low 1.01 | S. cerevisiae deletion strains, locus YOR184W, strain ser1, active compounds read low 0.999 | S. cerevisiae deletion strains, locus YOR231W, strain MKK1, active compounds read low 1.06 | S. cerevisiae deletion strains, locus YOR265W, strain rbl2, active compounds read low 1 | S. cerevisiae deletion strains, locus YOR270C, strain vph1, active compounds read low 0.998 | S. cerevisiae deletion strains, locus YOR290C, strain snf2, active compounds read low 0.975 | S. cerevisiae deletion strains, locus YOR316C, strain cot1, active compounds read low 1 | S. cerevisiae deletion strains, locus YPL051W, strain arl3, active compounds read low 0.982 | S. cerevisiae deletion strains, locus YPL055C, strain LGE1, active compounds read low 0.986 | S. cerevisiae deletion strains, locus YPL078C, strain atp4, active compounds read low 0.996 | S. cerevisiae deletion strains, locus YPL106C, strain sse1, active compounds read low 0.982 | S. cerevisiae deletion strains, locus YPL240C, strain hsp82, active compounds read low 1 | S. cerevisiae deletion strains, locus YPL241C, strain CIN2, active compounds read low 0.997 | S. cerevisiae deletion strains, locus YPL256C, strain CLN2, active compounds read low 1.03 | S. cerevisiae deletion strains, locus YPR119W, strain clb2, active compounds read low 1.01 | S. cerevisiae deletion strains, locus YPR141C, strain kar3, active compounds read low 1.01 | S. cerevisiae deletion strains, locus YPR163C, strain tif3, active compounds read low 1.02 | S. cerevisiae deletion strains, locus YPR167C, strain met16, active compounds read low 1.01 | S. cerevisiae deletion strains, strain wtn01, active compounds read low 1.01 | S. cerevisiae strains, strain wild type, active compounds read low 0.982
